The results in this text go back to PubChem BioAssay (NCATS).

Records with an inconclusive call do not appear. Unmarked numbers belong to inactive results. Active and inactive are the calls of the source. The call rests on the fitted dose curve; in most records, active means well fitted inhibition curve with a large enough effect; inconclusive means small, poorly fitted or top-dose-only effect; inactive means flat fitted curve, though single readings scatter. Positions of bridges follow the written chain, without caps; N, C: chain ends. Non-standard residues stand in square brackets, D forms with d. Residues, ends and D or L forms follow the SMILES beside them. ξ: configuration not given here. *: point of attachment. Octanoyl(6-Me) = CCC(C)CCCCC(=O)*; ξThr(3R) = C[C@@H](O)C(N)C(=O)O; dDab = NCC[C@@H](N)C(=O)O; Dab = NCC[C@H](N)C(=O)O; Nva = CCC[C@H](N)C(=O)O; Cbz = O=C(OCc1ccccc1)*
On the % scale 0 is the no-effect control and ±100 the full control effect.

The experiment deals with Calcium and integrin-binding protein 1 (Homo sapiens) (UniProt Q99828). Kind of experiment: Primary qHTS for Identification of Calcium Integrin Binding Protein 1 (CIB1) Competitor (AID 1508620).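 Further: GST tagged CIB1 binding a fluorescein labelled alphaIIb integrin peptide tracer; top concentration of the series differs between compounds.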 The settings on record: CIB1-GST / FITC-alphaIIb peptide fluorescence polarization; series mostly up to 57.7 µM; activity change, negative = inhibition: at the top concentration. In outline: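 Fluorescence polarization competition: CIB1-GST (1 uM final) preincubated with compound 15 min at room temperature, then FITC-labeled alphaIIb peptide (100 nM final) added for another 15 min. Polarization read at Ex 480/Em 540.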
Calcium and integrin-binding protein 1 (Homo sapiens), sequence (Q99828 whole entry, looked up): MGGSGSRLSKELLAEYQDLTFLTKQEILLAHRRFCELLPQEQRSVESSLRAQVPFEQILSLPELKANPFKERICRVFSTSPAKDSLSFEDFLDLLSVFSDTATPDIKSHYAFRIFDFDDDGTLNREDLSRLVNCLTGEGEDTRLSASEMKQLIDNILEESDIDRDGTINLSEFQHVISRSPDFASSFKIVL
In the case of `CCNC(=O)Nc1ccc(-c2nc3c(c(N4CCOC[C@H]4C)n2)CCN(C2COC2)C3)cc1`, the “activity change, negative = inhibition” value was -4.08%. The same measure, in the same setting: under `CC(N[C@H]1CCCC[C@H]1NC(=O)c1ccc(Cl)cc1)c1cccc2ccccc12` (some centres not stated) stands -2.91%; under `Cc1cc(Nc2ncc3c(n2)N(C)C(=O)N(c2cc(NC(=O)c4cccc(C(F)(F)F)c4)ccc2C)C3)n(C)n1`, -4.42%; under `C[C@@H]1CC[C@@]2(OC1)OC1CC3C4CC=C5CC(O)CCC5(C)C4CCC3(C)C1[C@@H]2C` (some centres not stated), -4.53%. On the same count and under the same terms, as for `C[C@](Cc1c[nH]c2ccccc12)(NC(=O)OC1C2CC3CC(C2)CC1C3)C(=O)NC[C@H](NC(=O)CCC(=O)O)c1ccccc1` (some centres not stated), the figure is -1.48%; as for `COc1cc([C@@H]2c3cc4c(cc3[C@H](O)[C@H]3COC(=O)[C@@H]23)OCO4)cc(OC)c1OC`, 0.0907%. With `CCN(CC)Cc1ccc2cc(COC(=O)Nc3ccc(C(=O)NO)cc3)ccc2c1`, the “activity change, negative = inhibition” value is -0.158% [at 114 µM]. The same measure, in the same setting: as for `CC(C)(C)c1nc2c3cc[nH]c(=O)c3c3cc(F)ccc3c2[nH]1`, the figure is 1.71%; as for `CCC[C@H]1C[C@H](C(=O)N[C@@H]([C@@H]2O[C@@H](SC)[C@@H](O)[C@@H](O)[C@@H]2O)[C@H](C)Cl)N(C)C1`, -4.82% [at 114 µM]; as for `O=C(CCCCCCC(=O)Nc1cccnc1)NO`, -1.38%. With `c1ccc(CNc2nc(NCc3ccccc3)c3ccccc3n2)cc1`, the “activity change, negative = inhibition” value was 1.56%. `COc1cc(O)c2c(c1)C1OC1C[C@H](O)[C@H](O)C(=O)C=CC[C@H](C)OC2=O` (some centres not stated): the “activity change, negative = inhibition” value was -0.551%. On the same count and under the same terms, under `CC(Cc1ccc(O)c(O)c1)(NN)C(=O)O` (configuration not stated) stands -2.34%; under `C[C@@H]1C(=O)O[C@H]2CC34[C@H]5C[C@@H](C(C)(C)C)C36[C@H](OC(=O)[C@@H]6O)O[C@@]4(C(=O)O5)[C@]21O` (some centres not stated), -5.15%. `Nc1ccc(C(=O)Nc2cccc(-c3nc(N4CCOCC4)c4oc5ncccc5c4n3)c2)cn1`: the Potency result was “inactive”. In the case of `c1cc(N[C@@H]2CCNC2)nc(-c2cnc3ccc(-c4cn[nH]c4)cn23)c1`, the “activity change, negative = inhibition” value is -11.9% [at 114 µM]. Consider `Cc1ccc2nc(NCCN)c3ncc(C)n3c2c1`, for which the “activity change, negative = inhibition” value was -1.56%. Same read-out and setting: as for `COc1cc(C(=O)NC2CCN(C)CC2)ccc1Nc1ncc2c(n1)N(C1CCCC1)CCC(=O)N2C(C)C`, the figure is -5.69%; as for `CCC(C)CCCCC(=O)N[C@@H](CCN)C(=O)NC(C(=O)N[C@H](CCN)C(=O)N[C@@H]1CCNC(=O)C([C@@H](C)O)NC(=O)[C@@H](CCN)NC(=O)[C@@H](CCN)NC(=O)[C@@H](CC(C)C)NC(=O)[C@H](Cc2ccccc2)NC(=O)[C@H](CCN)NC1=O)[C@@H](C)O` (stereo partly drawn) ({Octanoyl(6-Me)}-[Dab][ξThr(3R)][dDab][dDab][Dab]F[dL][dDab][dDab][ξThr(3R)]; lactam 4-C), -5.01%. The same measure, in the same setting: as for `Oc1ccc(-c2ccc(-c3cc(Nc4cccc(CNC5CC5)c4)n[nH]3)cc2)c(O)c1`, the figure is 3.73%. For `CC(C)C[C@H](NC(=O)[C@@H](NC(=O)c1cccc(-c2ccccc2)n1)[C@@H](C)O)B(O)O`, the Potency entry was “inactive”. Turning to `CN1C(C(=O)Nc2ccccn2)=C(O)c2sc(Cl)cc2S1(=O)=O`, the “activity change, negative = inhibition” value is 25.3%. The same measure, in the same setting: under `Nc1nc(=O)n([C@H]2C[C@H](O)[C@@H](CO)O2)cc1F` stands -0.503%.

Regarding `O=C(O)CCCCC(CCSCc1ccccc1)SCc1ccccc1` (configuration not stated), the “activity change, negative = inhibition” value is -4.65%. Still for that read-out and setting: as for `CC[C@@]1([C@@H]2O[C@@H]([C@H]3O[C@@](O)(CO)[C@H](C)C[C@H]3C)C[C@H]2C)CC[C@H]([C@]2(C)CC[C@]3(C[C@H](O)[C@@H](C)[C@@H]([C@@H](C)[C@@H](OC)[C@H](C)C(=O)O)O3)O2)O1`, the figure is -0.164% [at 30.2 µM]; as for `CCOC(=O)C=C[C@H](C[C@@H]1CCNC1=O)NC(=O)[C@@H](CC(=O)[C@@H](NC(=O)c1cc(C)on1)C(C)C)Cc1ccc(F)cc1`, -1.24%; as for `C[C@H](NC(=O)Cc1cc(F)cc(F)c1)C(=O)N[C@H](C(=O)OC(C)(C)C)c1ccccc1`, -2.5%. Consider `O=C(CN1C(=O)C2(CCCC2)NC[C@H]1c1cc(F)cc(F)c1)Nc1ccc2c(c1)C[C@@]1(C2)C(=O)Nc2ncccc21`, for which the “activity change, negative = inhibition” value was 4.18%. On to `CCC[C@@H](C=O)NC(=O)[C@H](CC(C)C)NC(=O)[C@H](CC(C)C)NC(=O)OCc1ccccc1` (Cbz-Leu-Leu-[Nva]-aldehyde), for which the “activity change, negative = inhibition” value is -6.96%. With `Cn1c(Nc2ccc(C(F)(F)F)cc2)nc2cc(Oc3ccnc(-c4ncc(C(F)(F)F)[nH]4)c3)ccc21`, the “activity change, negative = inhibition” value is -0.446%. As for `N=c1ccn2c(n1)O[C@H]1[C@@H](O)[C@@H](CO)O[C@H]12`, the “activity change, negative = inhibition” value was 1.67%. Same read-out and setting: as for `CC(C)NC[C@@H](C(=O)N1CCN(c2ncnc3c2[C@H](C)C[C@H]3O)CC1)c1ccc(Cl)cc1`, the figure is 2.12%.
